Experimental data as given in paper PMC8159961, “Exploring protein hotspots by optimized fragment pharmacophores” (Nature Communications, 2021).

These molecules were tested against 5-HT1A receptor (human, UniProt P08908) (assay: primary screen, binary call; higher = more effect of the substance). Settings: 10 µM; call rule not given here.
Design: hit call from the mean of at least two separate experiments
Experimental: GPCR radioligand binding assays were performed in HEK293 cells with stable expression of human 5-HT1A, 5-HT6, and 5-HT7b receptors (prepared with the use of Lipofectamine 2000). Non-specific binding was defined with 10 µM of 5-HT in 5-HT1AR and 5-HT7R binding experiments, whereas 10 µM of mianserin was used in 5-HT6R assays, respectively. Each compound was tested at 10 µM concentration. Results were expressed as means of at least two separate experiments.

Chain of 5-HT1A receptor (P08908 whole entry, looked up): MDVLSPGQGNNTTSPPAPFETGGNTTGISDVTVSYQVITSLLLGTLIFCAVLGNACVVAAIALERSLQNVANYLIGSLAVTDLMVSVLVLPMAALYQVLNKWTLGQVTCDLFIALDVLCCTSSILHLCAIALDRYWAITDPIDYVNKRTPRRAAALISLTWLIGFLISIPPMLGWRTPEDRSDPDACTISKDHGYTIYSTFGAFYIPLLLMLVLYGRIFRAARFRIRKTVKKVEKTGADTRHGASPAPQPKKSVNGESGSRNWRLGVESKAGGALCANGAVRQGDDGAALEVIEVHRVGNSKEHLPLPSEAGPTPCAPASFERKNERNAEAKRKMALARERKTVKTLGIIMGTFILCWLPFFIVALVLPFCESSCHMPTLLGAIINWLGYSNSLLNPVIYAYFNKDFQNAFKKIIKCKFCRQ

5-HT1, inactive:
CN1CC(=O)NC1=O 0
CS(=O)(=O)Nc1ccc(C(=O)O)cc1 0
Cc1cc(-c2ccccc2)n[nH]1 0
CCn1cnc2ccccc21 0
Clc1ccc2nnnn2n1 0
c1ccc(Nc2nncs2)cc1 0
O=c1ccc2c([nH]1)CCCC2 0
CCCN1C(=O)CC(=O)NC1=S 0
Nc1nnc(-c2cccs2)[nH]1 0
CC1CCc2sc(C(=O)O)cc2C1 (centres unmarked) 0
O=C1CCN(c2ccccn2)CC1 0
